# PubChem BioAssay AID2289 (National Center for Advancing Translational Sciences (NCATS), 2010)
# Out of some 340,000 compounds screened, about 3,300 (0.97%) were called active. Inconclusive results (about 9%) are left out. The call rests on the fitted dose curve; in most records, active means well fitted inhibition curve with a large enough effect; inconclusive means small, poorly fitted or top-dose-only effect, or effect the other way; inactive means flat fitted curve, though single readings scatter. This is one part of the list.
# Experiment: qHTS Assay for Modulators of miRNAs and/or Inhibitors of miR-21; further: nearly all actives have a fitted effect of over 55% in size
# Conditions: HeLa miR-21-FLuc reporter, luciferase luminescence, 48 h; actives lower the signal
# Summary of the method: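 Using DMEM plus 10% FBS, HeLa miR-21-FLuc cells are incubated with test compounds (final up to about 40uM) for 48 hours; firefly luciferase signal is then imaged following reagent-mediated lysis.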
# Potency means the concentration at half of the fitted maximal effect.
row,Compound,Potency
1,NC(=O)c1sc2nc(-c3ccccc3)ccc2c1N,1.85 µM (active)
2,c1ccc(SCc2nc3ccccc3s2)nc1,3.69 µM (active)
3,O=C(Cn1nnc(-c2ccc3c(c2)OCO3)n1)Nc1ccccc1C(=O)O,14.7 µM (active)
4,CN1N=C(C(=O)Nc2ccc3c(c2)CCC3)CCC1=O,9.27 µM (active)
5,COc1ccc(OCCn2c(=O)sc3ccccc32)cc1,14.7 µM (active)
6,Oc1ccc(-c2cn3ccccc3n2)cc1O,3.29 µM (active)
7,c1ccc2nc(-c3ccc(-n4ccnc4)cc3)ccc2c1,0.826 µM (active)
8,COc1ccc(NC(=O)Nc2nnc(-c3ccco3)s2)cc1,0.927 µM (active)
9,Nc1nc(CSC(=S)N2CCCCC2)nc(Nc2ccccc2)n1,11.7 µM (active)
10,COc1ccccc1NC(CC(=O)c1ccccc1)C(=O)OCC(=O)c1ccc(C)c(C)c1 (configuration not stated),1.04 µM (active)
11,Cc1cc(O)c(-c2cc(C(=O)Nc3cccnc3)[nH]n2)cc1C,0.414 µM (active)
12,COc1ccc(/C(C)=N/Nc2ccccc2Cl)c(O)c1,8.26 µM (active)
13,Cn1c(N)c(C(=O)/C=C/c2ccccc2)c(=O)[nH]c1=O,5.85 µM (active)
14,COc1ccc(C(=O)/C=C/Nc2cc(C)on2)cc1,2.93 µM (active)
15,O=C(CC12CCC(CC1)C2)NCc1ccc2c(c1)OCO2,16.5 µM (active)
16,Cc1ccc2nc(-c3ccc(Cl)c(NC(=O)c4ccc5c(c4)OCCO5)c3)oc2c1,7.36 µM (active)
17,COc1ccc(-c2cc(C(=O)NC3CCCC3)no2)cc1,1.17 µM (active)
18,COc1cccc(C(=O)Nc2ccc(C(F)(F)F)n(C)c2=O)c1,1.47 µM (active)
19,Cc1cnc(C(=O)Nc2ccc(C(C)C)cc2)cn1,1.65 µM (active)
20,CCOc1ccc(/C=N/Nc2ccccn2)cc1OC,5.21 µM (active)
21,CCC(=O)Nc1cc(C(=O)OCC(=O)c2ccccc2)ccc1C,1.85 µM (active)
22,O=c1cccccc1NN=C1CCCCC1,11.7 µM (active)

row,Compound,Potency
1,O=C(NC1CCCC1)c1cc(-c2cccs2)on1,2.33 µM (active)
2,C=CCn1c(=O)c(C(=O)Nc2ccccc2S(N)(=O)=O)c(O)c2ccccc21,4.65 µM (active)
3,COc1ccc(C(=O)Nc2ccccc2C(=O)O)cc1Cl,4.65 µM (active)
4,NS(=O)(=O)c1ccc2nc(NC(=O)Nc3ccccc3F)sc2c1,0.329 µM (active)
5,CCn1ncc(/C=C/C(=O)c2ccccc2)c1C,5.21 µM (active)
6,CC(=O)Cn1nnc2sc(-c3ccccc3)cc2c1=O,1.85 µM (active)
7,CCCc1ccc(-c2cc(NC(=O)CSc3n[nH]c(N)n3)n(-c3ccccc3)n2)cc1,18.5 µM (active)
8,S=C(NCCc1ccccc1)NCCc1ccccc1,2.61 µM (active)
9,COc1cccc(C(=O)/C=C/Nc2ccc(S(=O)(=O)Nc3ncccn3)cc2)c1,11.7 µM (active)
10,O=C(N/N=C1/CC2C=CCC12)c1ccco1 (configuration not stated),5.21 µM (active)
11,O=C(NC(=S)Nc1ccc(Cl)cc1)c1ccccc1,4.65 µM (active)
12,COc1cc(/C(C)=N/NC(=O)CSc2nncn2C)ccc1OCc1ccccc1Cl,10.4 µM (active)
13,Cc1ccc(NC(=O)Nc2ccc3c(c2)nc(C)n3C)cc1C,1.17 µM (active)
14,O=c1c(-c2ccccc2)coc2cc(O)ccc12,1.85 µM (active)
15,O=C1/C(=C\c2ccc(O)c(O)c2)N=C2CCCCCN12,14.7 µM (active)
16,COc1ccccc1C(=O)Nc1nnc(SCC(=O)NC2CCCC2)s1,0.414 µM (active)
17,CCOc1cccc2c1OC1(CCCCC1)N1N=C(c3cccnc3)CC21 (configuration not stated),16.5 µM (active)
18,Cc1ccc2cc(CCNC(=O)c3ccco3)c(=O)[nH]c2c1C,0.826 µM (active)
19,CC(C)c1nn2c(=O)cc(COC(=O)c3cccs3)nc2s1,8.26 µM (active)
20,Cc1cccc(N(CC(=O)Nc2ccc(-c3nc4ccc(C)cc4s3)cc2)S(C)(=O)=O)c1,4.14 µM (active)
21,Fc1ccc(-c2nc(-c3cnccn3)no2)c(Cl)c1,0.464 µM (active)
22,O=C(Nc1ccccc1O)c1ccc(NC(=O)C2CC2)cc1,6.56 µM (active)

row,Compound,Potency
1,Oc1c(/C=N/c2ccccn2)sc2ccccc12,2.07 µM (active)
2,CCCCSc1nc2ccccc2[nH]1,13.1 µM (active)
3,Cc1cccc(C)c1NC(=O)/C(C#N)=C/c1ccc(-c2ccc(C(=O)O)cc2)o1,2.07 µM (active)
4,CC1C2CC(C/C2=N/NC(=O)c2cccs2)C1(C)C (configuration not stated),5.21 µM (active)
5,CCOC(=O)c1c(C)[nH]c2cc(Br)c(O)cc12,16.5 µM (active)
6,O=c1oc2ccccc2cc1-c1ccc(O)cc1,4.65 µM (active)
7,CC1CCC/C(=C\Nc2ccc(C(=O)O)cc2)C1=O (configuration not stated),0.585 µM (active)
8,COc1ccc(Cl)c2c1[nH]c1nc(SCc3ccccn3)nnc12,1.65 µM (active)
9,Cc1cc(C)c2c(N)c(C(=O)N/N=C/c3cccs3)sc2n1,1.47 µM (active)
10,COCCn1c(C(F)(F)F)ccc(NC(=O)c2ccccc2)c1=O,1.85 µM (active)
11,COC(=O)c1ccc(COc2ccc(C)cc2[N+](=O)[O-])o1,13.1 µM (active)
12,COc1cccc(C(=O)Nc2cc3c(cc2Br)OCCCO3)c1,2.07 µM (active)
13,CC(=O)c1cccc(OCc2cc(C(=O)N(C)CCC3CCOCC3)no2)c1,16.5 µM (active)
14,Cc1ccccc1OCC(=O)Nc1ccc2c(c1)OCCO2,6.56 µM (active)
15,CCCOc1ccc(-c2csc(N)n2)cc1[N+](=O)[O-],5.21 µM (active)
16,O=C(CSc1cccs1)Nc1cccc2ccccc12,10.4 µM (active)
17,COc1ccc(N/C=C/C(=O)c2ccc(Cl)cc2)cc1,1.04 µM (active)
18,COC(=O)c1cc2c(ccn2-c2ccc(F)cc2)n1Cc1ccc(OC(C)=O)cc1,18.5 µM (active)
19,Cc1ccc(C(=O)NC(=S)NCC2CCCO2)cc1Br (configuration not stated),8.26 µM (active)
20,S=C(N=Nc1ccccc1)NNc1ccccc1,5.21 µM (active)
21,Cc1ccccc1-c1nnc(SCC(=O)N2CCCC2)o1,7.36 µM (active)
22,Cc1cccc(OCCn2c(=O)sc3ccccc32)c1,5.21 µM (active)

row,Compound,Potency
1,COc1ccc(-c2nnc(-c3ccc(F)cc3)o2)cc1,1.04 µM (active)
2,O=C(Nc1ccc2c(c1)CCC2)c1cccc(F)c1,4.14 µM (active)
3,CCOC(=O)c1c(C)[nH]c(N=Nc2ccccc2)c1C,7.36 µM (active)
4,O=C(N/N=C/C=C/c1ccccc1)c1cccs1,7.36 µM (active)
5,COc1ccc(C2=NN(S(C)(=O)=O)C(c3ccc4nccnc4c3)C2)cc1 (configuration not stated),7.36 µM (active)
6,O=C(OCc1nc2ccccc2s1)c1ccco1,7.36 µM (active)
7,c1ccc2nc(SCc3cn4ccccc4n3)cnc2c1,9.27 µM (active)
8,Nc1ccc2oc3ccc(N)cc3c(=O)c2c1,3.69 µM (active)
9,COc1cc(/C=N/OCC(=O)Nc2cc(C)cc(C)c2)ccc1OCc1ccc(Cl)cc1,2.93 µM (active)
10,CCc1ccc2[nH]c(C(=O)Nc3ccc(Br)c(C)n3)cc2c1,1.65 µM (active)
11,Cc1ccc(/C=N/n2c(C)nc3ccccc3c2=O)s1,6.56 µM (active)
12,Cc1c(C(=O)NC2CCCCC2)oc2ccc(F)cc12,13.1 µM (active)
13,Cc1ccsc1C(=O)NN=C1CCCCCC1,3.69 µM (active)
14,Clc1ccc(-n2ncc3c(NCc4ccccn4)ncnc32)cc1,5.85 µM (active)
15,O=C(OCc1ccccc1F)c1ccc2c(c1)OCCO2,18.5 µM (active)
16,COCCc1nn2c(=O)cc(COC(=O)c3ccccc3C)nc2s1,10.4 µM (active)
17,c1ccc(COc2ccc(CN3CCN(c4ccccn4)CC3)cc2)cc1,6.56 µM (active)
18,Brc1ccc2oc3c(N4CCOCC4)ncnc3c2c1,4.65 µM (active)
19,Cc1ccc2oc(-c3cccc(NC(=S)NC(=O)c4cccs4)c3)nc2c1,4.14 µM (active)
20,O=C(NCc1ccccc1)C(=O)Nc1cccc(C(=O)O)c1,0.185 µM (active)
21,CCOC(=O)N/N=C1\CCc2ccccc21,11.7 µM (active)
22,COc1ccc(OCc2cc(C(=O)N3CCCC(O)C3)no2)c2ccccc12 (configuration not stated),5.85 µM (active)

row,Compound,Potency
1,O=S(=O)(Cc1cc(-c2ccccc2Cl)no1)c1ccccc1,5.21 µM (active)
2,Cc1cc(N2CCOCC2)n2ncc(-c3ccc(Cl)cc3)c2n1,0.414 µM (active)
3,Cc1cccc2sc(NC(=O)C3CCCO3)nc12 (configuration not stated),13.1 µM (active)
4,Clc1ccc(-c2csc(N3CCOCC3)n2)cc1,3.29 µM (active)
5,O=C(NC1CCCCC1)c1ccc(-c2cccc([N+](=O)[O-])c2)o1,1.31 µM (active)
6,CCc1ccccc1OCC(=O)Nc1ccc2c(c1)OCCO2,5.21 µM (active)
7,O=C1CN(c2nc(-c3cccs3)nc3sc4c(c23)CCCC4)CCN1,10.4 µM (active)
8,CCC(=O)Nc1nnc(/C=C/c2ccccc2)s1,13.1 µM (active)
9,COc1cccc(C(=O)/C=C/Nc2ccc(S(=O)(=O)Nc3cnc4ccccc4n3)cc2)c1,7.36 µM (active)
10,CCOC(=O)c1cc(-c2ccccc2)sc1N,18.5 µM (active)
11,Cc1cc(C(=O)CSc2ccccc2)cc(C)c1O,9.27 µM (active)
12,Clc1ccccc1-c1nnc(-c2ccccc2Cl)o1,3.69 µM (active)
13,O=C(CSc1nnc(-c2ccccn2)o1)Nc1cccc(Cl)c1,1.85 µM (active)
14,Cc1ccc(-c2nnc(/C=C/c3ccccc3)o2)cc1,0.329 µM (active)
15,CCNc1nc(NCC)nc(N/N=C/c2ccc(O)c(O)c2)n1,18.5 µM (active)
16,CCCCOc1ccc(-c2cnc3ccccc3n2)cc1,0.656 µM (active)
17,CC(C)(C)NC(=O)NC(=O)COc1ccc(Br)cc1Br,0.585 µM (active)
18,O/N=C/c1ccc(OCc2ccccc2)c(Br)c1,3.69 µM (active)
19,O=C1NC(c2ccccc2Cl)=N/C1=C/c1ccco1,10.4 µM (active)
